High-throughput results (PubChem)
Most compounds without a hit are left out; they make up all but 1.2% or so of the library.
CCT chaperon mod – modulators of cytosolic chaperonin (CCT/TRiC) activity; purified chaperonin ATPase assay, HTRF ADP detection, 30 min; activity change, % (concentration not given with the values), hits read low; actives 0.3% (n = 360,000); AID 651819; in the data active = activity change below about -30%
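We incubate TRiC, 40 or 20 nM final, with library compounds at 76 uM and 10 uM ATP for 30 min at 37 °C. ADP formed is detected with Transcreener HTRF reagents after 30 min at room temperature.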
Six1-Eya2 blk – Six1/Eya2 interaction inhibition. Q15475+O00167. AlphaScreen GST-Six1/His-Eya2 binding, biochemical; hits give low values. activity change, % (concentration not given with the values). actives 0.56% (n = 360,000)
Target sequence (O00167 whole entry, looked up): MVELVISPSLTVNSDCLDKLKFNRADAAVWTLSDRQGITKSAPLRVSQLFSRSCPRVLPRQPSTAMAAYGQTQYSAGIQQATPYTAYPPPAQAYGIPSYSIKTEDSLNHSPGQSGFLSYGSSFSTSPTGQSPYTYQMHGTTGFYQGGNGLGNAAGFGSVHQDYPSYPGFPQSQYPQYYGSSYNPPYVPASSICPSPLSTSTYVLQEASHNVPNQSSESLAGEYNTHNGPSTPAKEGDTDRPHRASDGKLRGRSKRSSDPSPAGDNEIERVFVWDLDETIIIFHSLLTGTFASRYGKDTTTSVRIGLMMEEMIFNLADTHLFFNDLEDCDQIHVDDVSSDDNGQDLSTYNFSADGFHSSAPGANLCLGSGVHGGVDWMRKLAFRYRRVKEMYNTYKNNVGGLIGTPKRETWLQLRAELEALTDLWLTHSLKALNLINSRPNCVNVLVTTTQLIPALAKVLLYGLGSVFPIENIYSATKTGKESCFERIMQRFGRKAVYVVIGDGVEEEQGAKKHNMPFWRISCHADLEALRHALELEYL
Target sequence (Q15475 whole entry, looked up): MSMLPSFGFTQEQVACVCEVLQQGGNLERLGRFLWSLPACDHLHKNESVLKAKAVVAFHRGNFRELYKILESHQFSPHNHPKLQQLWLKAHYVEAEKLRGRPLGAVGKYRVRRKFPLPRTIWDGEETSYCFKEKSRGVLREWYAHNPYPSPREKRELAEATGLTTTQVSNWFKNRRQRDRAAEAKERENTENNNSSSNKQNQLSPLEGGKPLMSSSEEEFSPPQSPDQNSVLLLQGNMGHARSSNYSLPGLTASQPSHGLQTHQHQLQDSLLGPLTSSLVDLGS
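GST-Six1 + His-Eya2 (5X stock: 250/500 nM); Tris pH 8.0, 300 mM NaCl, 0.05% BSA, 0.02% Tween 20; GSH donor/Ni acceptor beads; 1 h 37 °C dark; AlphaScreen readout.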
pAkt inh – Akt phosphorylation inhibition; actives 0.32% (n = 360,000); Neuro2A IGF-stimulated pAkt S473 HTRF, 20 min; hits give low values; activity change, % for hits at 50 µM; in the data active = activity change below about -80%; inconclusive = mostly about -51% to -80%
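Neuro2A cells (4,500/well, DMEM with 0.5% FBS) were treated with compound at a single 50 µM final concentration, stimulated with 6 nM IGF for 20 min at 37 °C, and lysed. Phospho-Akt Ser473 was read by HTRF as 665/615 ratio ×10^4.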
CtBP-E1A inh – blocks the CtBP interaction with E1A; activity change, % (no concentration beside the values); actives 0.49% (n = 340,000); AlphaScreen GST-E1A/His-CtBP binding, 1536-well; hits give low values
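Protein mix (5X: 125 nM each GST-E1A, His-CtBP) was incubated with pinned compound 2 h at 37 deg C in dark, in 50 mM Tris pH 8.0 buffer with 300 mM NaCl. Glutathione donor and nickel acceptor beads followed; AlphaScreen signal read after 1 h.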
Of the large screens only hits and unclear results are named; the others gave an inactive call. Rule as the data show it, unless noted: active = activity change below about -65%; inconclusive = mostly about -30% to -63%; inactive = weaker than that.

O=c1c2c(-c3ccccc3)csc2ncn1/N=C/c1cccc([N+](=O)[O-])c1O	Six1-Eya2 blk inconclusive, CtBP-E1A inh -72
O=C(COc1ccc(F)cc1Br)Nc1ccccc1N1CCOCC1	none
CCOC(=O)C1=CC[C@@H](c2ccccc2)N(S(=O)(=O)c2ccc(C)cc2)[C@H]1C=C(C)C	none
Cc1ccc(N=Nc2ccc(O)c3ncccc23)cc1C	none
O=C(Nc1ccon1)Nc1cccc(Cl)c1Cl	none
COc1ccccc1NC(=O)Cn1c(C)cc(=O)c2cccc(OC)c21	CtBP-E1A inh inconclusive
CCN(CC)c1ccc(N=Nc2nn(C)c(C)c2[N+](=O)[O-])cc1	Six1-Eya2 blk -67, CtBP-E1A inh inconclusive
COC(=O)c1c(C)c2c(C)cc3ccccn3c-2c1C(=O)OC	Six1-Eya2 blk inconclusive, pAkt inh -104%, CtBP-E1A inh inconclusive
FC(F)(F)c1cnc(C(c2ccccn2)c2ncn[nH]2)c(Cl)c1 (stereo not given)	Six1-Eya2 blk -88.5, CtBP-E1A inh inconclusive
COc1ccccc1N1CCN(C2CCCN(C(=O)Cn3cccn3)C2)CC1 (stereo not given)	none
CCOC(=O)Cn1c(-c2cccnc2Cl)nc2cc(C)c(C)cc21	CCT chaperon mod -34
COc1ccccc1-c1cnc2c(c1)C(=O)N([C@@H](C)CO)C[C@@H](C)[C@H](CN(C)C(=O)c1cccnc1)O2	none
Cc1cc(NC(=O)CSc2nnc(-c3ccco3)o2)no1	Six1-Eya2 blk -74, CtBP-E1A inh -90
CCC1=C(OC(=O)N(CC)CC)N2C(=O)OC(=NCCc3c[nH]c4ccccc34)[C@]2(Cc2ccccc2)[C@H]2C1=CC[C@H]1C(=O)NC(=O)[C@H]12	none
COc1cc2[nH]c(=S)n(Cc3ccc(C)cc3)c(=O)c2cc1OC	none
Oc1ccccc1/C=N/Nc1nccnc1Cl	Six1-Eya2 blk -91.7, CtBP-E1A inh -94.0
CCOCCN1CCN(C(=O)CN2CCCC2=O)CC1	none
COc1ccccc1NC(=O)CSc1nc2n[nH]c(C)c2c(=N)n1-c1ccccc1Cl	Six1-Eya2 blk inconclusive, CtBP-E1A inh -69
Oc1[nH]c2c(Cl)cc(Cl)cc2c1N=NC(=S)NCC1CCCO1 (stereo not given)	CCT chaperon mod -40
O=[N+]([O-])c1ccc(C[n+]2cccc3ccccc32)cc1	none
COc1ccc(F)cc1S(=O)(=O)NCC1CCCO1 (stereo not given)	none
COCc1cc(=O)[nH]c(Nc2nc3ccccc3o2)n1	Six1-Eya2 blk -74, CtBP-E1A inh -85
COc1cc(CCC(=O)NCc2ccc(S(N)(=O)=O)cc2)cc(OC)c1OC	CCT chaperon mod -94
CC(=O)Nc1ccc(S(=O)(=O)N2CCN(S(=O)(=O)c3ccccc3)CC2)cc1	none
COc1ccc(/C(N)=N/O)cc1O	CCT chaperon mod -30.2
Cc1cc(=O)[nH]c(N/N=C/c2ccc(-c3ccc([N+](=O)[O-])cc3)o2)n1	Six1-Eya2 blk -71, CtBP-E1A inh -74
COc1ccc(C2C(C#N)=C(N)Oc3c2oc(CO)cc3=O)c(OC)c1OC (stereo not given)	CCT chaperon mod -34
COc1cc(C(=O)N2CCN(c3cccc(C(F)(F)F)c3)CC2)ccc1OCC(=O)N1CCOCC1	none
ON=C1c2ccccc2-c2ccccc21	none
CCCn1nnnc1SCC(=O)Nc1nnc(CC)s1	pAkt inh -108%
COCCNC(=S)N/N=C(\C)c1ccccc1O	Six1-Eya2 blk -69, CtBP-E1A inh inconclusive
Cc1cc2c(cc1C)/C(=N/NC(=O)c1ccccn1)CCC2	none
N#CC(c1ccccc1)c1ccc2c(C(F)(F)F)cc(C(F)(F)F)nc2n1 (stereo not given)	Six1-Eya2 blk -75, CtBP-E1A inh -66
O=C(CSc1nnc(-c2ccco2)n1Cc1ccccc1)c1ccccc1	none
COc1ccc(OC)c(C2=Nn3c(nnc3-c3ccco3)SC2)c1	Six1-Eya2 blk inconclusive, CtBP-E1A inh inconclusive
Cn1nc(C(=O)NCc2ccccn2)c2ccccc2c1=O	pAkt inh -94%
Cn1cc(-c2ccccc2C(=O)O)c(=O)c2cc(Cl)ccc21	none
Cc1ccc([C@@]2(OC(=O)c3ccccc3)C(=O)N(C(=O)OC(C)(C)C)c3ccccc32)cc1	none
C/C(=N\NC(=O)c1cc(Br)ccc1O)c1ccccn1	none
COCCNc1nc(NCc2cccc(OC)c2)c2sc(-c3ccccc3)cc2n1	none
O=C1c2ccsc2SCCN1Cc1ccc(Cl)cc1Cl	pAkt inh -106.4%
Cc1sc2nc3ccc(NCc4ccco4)nn3c(=O)c2c1C	Six1-Eya2 blk -66.0, CtBP-E1A inh inconclusive
O=c1c2ccccc2nc2ccc(NCc3ccco3)nn12	Six1-Eya2 blk -68.5, CtBP-E1A inh -81.0
O=C(CSc1ccc(-c2ccccn2)nn1)N1CCCC1	Six1-Eya2 blk -92.0
CCN(CC)S(=O)(=O)c1cccc(NC(=O)c2ccc(-n3nc(C)cc3C)cc2)c1	CtBP-E1A inh -70.3
COC(=O)c1c(NC(=O)c2cccs2)sc2c1CCC(C)C2 (stereo not given)	pAkt inh -101%
CCOC(=O)C(C)Sc1nc(-c2ccccn2)ncc1OC (stereo not given)	Six1-Eya2 blk -91 (no result: CtBP-E1A inh)
CCOc1ccc(C2C3=C(Nc4nc(N)[nH]c(=O)c42)c2ccccc2C3=O)cc1 (stereo not given)	Six1-Eya2 blk -72
O=C(NCc1ccncc1)C1CCCN(S(=O)(=O)c2cc(Cl)ccc2Cl)C1 (stereo not given)	none
C=CCn1c(=S)[nH]c2scc(-c3cccs3)c2c1=O	none
N[C@@]12CCc3nonc3[C@]1(O)CC(c1ccccc1)=[N+]2[O-]	CCT chaperon mod -63
Cc1cccc(C(=O)NC(C(=O)Nc2nc(-c3ccccn3)cs2)C(C)C)c1 (stereo not given)	Six1-Eya2 blk inconclusive (no result: CtBP-E1A inh)
NC(=O)c1ccsc1NC(=O)COC(=O)/C=C/c1ccc([N+](=O)[O-])cc1	none
CC(NC(=O)Nc1ccc(O)cc1)(C(F)(F)F)C(F)(F)F	CtBP-E1A inh inconclusive
O=C(O)COc1ccc(C=C2SC(=S)N(c3ccccc3)C2=O)cc1	CtBP-E1A inh -92
C/C(=N\NC(=O)c1cccc(F)c1)c1ccc(NC(=O)Cc2ccccc2)cc1	none
COCCNC(=S)N/N=C(\C)c1ccccc1OC	none
O=C(NC(O)C(=O)c1ccccc1)c1ccccn1 (stereo not given)	none
CCc1ccccc1NC(=O)CSc1nc2n[nH]c(C)c2c(=N)n1-c1ccc(OC)cc1	Six1-Eya2 blk -74, CtBP-E1A inh -65
COc1ccc(NC(=O)/C(N=Nc2cc(S(=O)(=O)Nc3ccc(OC)cc3)ccc2OC)=C(\C)O)cc1	none
Cc1ccc(NC(=O)CSc2nnc(C)c(=O)n2N)cc1Cl	none
O=C(CN1CCCCC1)N1CCCc2c1c(=O)oc1ccc(OCc3ccccc3)cc21	pAkt inh -119.3%
O=C1c2ccccc2C(=O)c2c1cccc2N1CCOCC1	Six1-Eya2 blk -78, CtBP-E1A inh -72
CC(C)N1CCC1(C)C(=O)Nc1cc(-c2ccccc2)nn1C (stereo not given)	none
O=C(CSc1ccc(-c2ccccn2)nn1)NC1CCCC1	Six1-Eya2 blk -88.0, CtBP-E1A inh -75.8
